# PubChem BioAssay AID1259343 (VanderVen Lab, College of Veterinary Medicine, Cornell …, 2017)
# Out of some 6,200 compounds screened, about 2,900 (47%) were called active. The set was probably picked from earlier hits. This is one part of the list. A number with no mark means an inactive call. Rule as the data show it: active = inhibition above about 50%; inactive = the rest.
# Experiment: Mycobacterium tuberculosis growth inhibition, primary screen (AID 1259343)
# Details: inhibition: at 10 µM, active compounds read high; outcome: 10 uM
row,SMILES,inhibition
1,CCCCCSc1n[nH]c(-c2ccc(C)cc2)n1,84.7% (active)
2,CCN(CC)c1ccc(/C=C2\SC(=S)N(Cc3ccccc3)C2=O)c(O)c1,-15.2%
3,O=C(NC1CCCC1)c1occc1COc1ccccc1,60.1% (active)
4,O=C(NCc1ccccc1)c1c(O)nc2sccn2c1=O,63.3% (active)
5,COc1cc(C=NN=c2sc3ccccc3n2C)cc(OC)c1O,68.8% (active)
6,CCOc1cccc(OCCOc2cccc(Br)c2)c1,36.5%
7,FC(F)Oc1ccc(N=C2SCC3CCCCN23)cc1 (stereo unspecified),82.4% (active)
8,CCc1cccc2c3c([nH]c12)C(CC)(CC(=O)O)OCC3 (stereo unspecified),56.6% (active)
9,CC1CCN(C(=O)Nc2ccc(Br)cc2)CC1,30.1%
10,CC(NC(=O)c1cc2c(s1)-c1ccccc1OC2)c1ccc(Br)cc1 (stereo unspecified),-1.38%
11,CC(C)[C@H](CNC(=O)[C@@H](NC(=O)c1cccc(-c2ccccc2)n1)[C@@H](C)O)B(O)O,23.9%
12,O=C(Nc1ccc(-c2ccco2)cc1)C1CCCN(C(=O)CCc2cnccn2)C1 (stereo unspecified),-19.9%
13,CCCOc1ccc(Cn2c(=O)oc3ccc(C)cc32)cc1,67.2% (active)
14,O=C(NCc1ccc(Cl)s1)c1ccc(Br)o1,-14.3%
15,O=C(O)C1C2C=CC(O2)C1C(=O)NCc1ccccc1Cl (stereo unspecified),23.3%
16,COc1cccc(OCCN2CCN(c3ncnc4c3cnn4-c3ccccc3)CC2)c1,64% (active)
17,CC(C)=CCc1c(O)ccc(C(=O)Cc2ccccc2)c1O,59.8% (active)
18,CN(C)Cc1ccc2ccc3cccc4ccc1c2c34,90.5% (active)
19,Cc1ccc(S(=O)(=O)c2nnc(-c3ccccc3)s2)cc1,58.3% (active)
20,O=C(COc1ccc(F)cc1Br)NCCOc1ccc(Cl)cc1,77.7% (active)
21,COC(=O)c1ccc(Nc2ccc(OCC3CCCO3)cc2)nn1 (stereo unspecified),93.6% (active)
22,Cc1cc(=O)n2[nH]cc(-c3ccc(Cl)cc3)c2n1,-30.9%
23,CCn1c(SCC(=O)Nc2ccc(I)cc2)nnc1-c1ccco1,10.3%
24,COc1cccc(C(=O)Nc2cc(C3CC3)nn2-c2nc(C)cc(=O)[nH]2)c1OC,99.8% (active)
25,C=CCNC(=S)Nc1ccc(SC(F)F)cc1,53.4% (active)
26,O=C1N=C2OC(C(=O)Nc3cccc(Cc4ccccc4)c3)=CN2CCN1,91.3% (active)

row,SMILES,inhibition
1,NC(N)=NCCCCN=C(N)N,0.43%
2,O=C1c2ccccc2C(=O)c2oc(-c3cc([N+](=O)[O-])cc([N+](=O)[O-])c3)nc21,61.8% (active)
3,S=c1[nH]nc(SCc2c(Cl)cccc2Cl)s1,23.4%
4,CC1Cc2ccccc2N1Sc1ccc([N+](=O)[O-])cc1 (stereo unspecified),58.6% (active)
5,N#Cc1c(N=CN2CCCCCC2)sc2c1CCCC2,99% (active)
6,COc1ccc2c(Cl)c(C(=O)n3cnc4ccccc43)sc2c1,94.7% (active)
7,O=S(=O)(Nc1ccc(Br)cn1)c1ccc(Cl)cc1,77.7% (active)
8,CN(Cc1cccc(F)c1)C(=O)c1ccc(NC(=O)C2CC2)s1,-11.3%
9,O=c1[nH]c(=S)[nH]nc1Cc1ccc(Cl)c(Cl)c1,96.8% (active)
10,Cc1ccc(/C=N\Nc2nc(-c3ccc4c(c3)OCCO4)cs2)cc1,-51.4%
11,Cc1cc(C2=NNC(=NCc3ccco3)SC2)c(C)n1Cc1ccco1,-40.5%
12,CC1CCc2sc(-c3nn(CN4CCN(c5cnccn5)CC4)c(=S)o3)cc2C1 (stereo unspecified),95.3% (active)
13,O=S(=O)(Nc1ccc(Cl)cc1)c1ccc(F)c(F)c1F,95.7% (active)
14,COc1ccc(NC(c2ccccn2)c2oc(CO)cc(=O)c2O)cc1 (stereo unspecified),84.2% (active)
15,Cc1cccc(NC(C)c2nnc(-c3cccs3)o2)c1C (stereo unspecified),61.2% (active)
16,CCN1CCc2c(sc(NC(=O)c3ccc(OC)cc3)c2-c2nc3ccccc3s2)C1,inactive
17,CCc1cccc(N2CCC(NC(=O)Nc3nccs3)CC2)c1,51.4% (active)
18,COc1cccc(C(=O)Nc2nc(-c3ccccc3)cs2)c1,71.2% (active)
19,ClC12CC3CC(C1)CC(c1nnc(-c4ccco4)o1)(C3)C2,12.4%
20,Cn1nnnc1SCc1ccc(Cl)c(Cl)c1,37.6%
21,CCc1c(C)nc(-n2nc(C)cc2NC(=O)c2ccc(C(F)(F)F)cc2)[nH]c1=O,101% (active)
22,CCSc1nc2c(c(C3CC=CCC3)c1C#N)CCC2 (stereo unspecified),45.2%
23,COc1ccc(CN(C)C(=O)Nc2ccc(C)cc2)c(OC)c1,-33.2%
24,O=c1ccc(-c2ccc(Br)cc2)nn1Cc1cccc(F)c1,-4.34%
25,N#Cc1cc(F)c(NCc2ccc(F)cc2)c(F)c1,69.3% (active)
26,O=C(NC1CCc2ccccc21)c1ccc(-c2ccc3c(c2)OCCO3)s1 (stereo unspecified),34.8%

row,SMILES,inhibition
1,c1csc(-c2nnc(SCc3ccc4c(c3)OCO4)n2C2CC2)c1,-34.7%
2,CN(CCCc1ccccc1)Cc1nc(C2CC2)no1,78.2% (active)
3,COc1ccc(-n2ccnc2CN2CCc3c([nH]c4ccccc34)C2c2ccccn2)cc1 (stereo unspecified),inactive
4,BrC12CC3CC(C1)CC(c1nnc(-c4ccco4)o1)(C3)C2,23.4%
5,Cc1cc(N)n(-c2nc3c(cnn3-c3ccc(C)c(C)c3)c(=O)[nH]2)n1,33.8%
6,COc1cccc(-c2nnn(CCOc3ccccc3F)n2)c1,77.6% (active)
7,Cc1nonc1CN(C)C(=O)c1cc(COc2ccc(F)cc2Cl)on1,89.4% (active)
8,FC(F)(F)c1ccc(-c2cnnc(N3CCC(c4ccncc4)CC3)n2)cc1,37.4%
9,Cc1ccc(OCC2CN(C(=O)COc3ccccc3C)CCO2)cc1 (stereo unspecified),75.9% (active)
10,CN(Cc1nc2ccccc2c(=O)[nH]1)C(=O)c1cccc(Cl)c1Cl,44.4%
11,CCc1nnc(CNc2ccc3c(c2)OC(F)(F)O3)o1,32.3%
12,Nc1ccn2ncc([P+](c3ccccc3)(c3ccccc3)c3ccccc3)c2n1,24%
13,Cc1cccc(-c2ccc(NC(=O)C3CCN(C(=O)c4nonc4C)CC3)cc2)c1,92.3% (active)
14,Oc1c(Br)cc(C=NNc2ccccn2)cc1Br,97.7% (active)
15,Clc1ccc(-c2noc(COc3ccc4c(c3)OCO4)n2)cc1,18.1%
16,COC(=O)CNC(=O)c1ccc([N+](=O)[O-])o1,44.5%
17,O=C(NC1(c2ccc(Cl)cc2)CCC1)c1cnsn1,60.1% (active)
18,O=C(Nc1cccc(N2CCOC2=O)c1)C1CC(c2ccccc2)=NO1 (stereo unspecified),83.1% (active)
19,c1cc2c(c(-c3cccc4[nH]ccc34)c1)CCNC2,73.2% (active)
20,Cc1nn2c(nc(NC3CCCC3)c3ccccc32)c1Cl,13.2%
21,CCC1c2ccsc2CCN1CC(=O)Nc1ccccc1C#N (stereo unspecified),39.9%
22,CCC1CCc2sc(C(=O)O)cc2C1 (stereo unspecified),85.9% (active)
23,Clc1cccc(C2C=C(c3ccc(-c4ccccc4)cc3)Nc3nnnn32)c1Cl (stereo unspecified),93.5% (active)
24,Cc1ccc(N2C(=O)N(CCOc3cccc(Br)c3)C(=O)C2C)cc1 (stereo unspecified),27.6%
25,COc1cccc(C2=NN(C(C)=O)C(C(=O)N(CC(C)C)CC(C)C)O2)c1 (stereo unspecified),-4.2%
26,CC1OC(=O)[C@@H](C(C)C)NC(=O)C(C(C)C)OC(=O)[C@H](C(C)C)NC(=O)C(C)OC(=O)[C@@H](C(C)C)NC(=O)C(C(C)C)OC(=O)[C@H](C(C)C)NC(=O)C(C)OC(=O)[C@@H](C(C)C)NC(=O)C(C(C)C)OC(=O)[C@H](C(C)C)NC1=O (stereo partly specified),101% (active)

row,SMILES,inhibition
1,CCOC(C)C(=O)Nc1nc2c(s1)CC(c1ccccc1)CC2 (stereo unspecified),35.4%
2,CC(Nc1nc(-c2cccs2)nc2cc(Cl)ccc12)c1ccccc1 (stereo unspecified),3.37%
3,CC(NC(=O)C/C=C/c1cccc(F)c1)C(O)Cc1ccccc1 (stereo unspecified),15.7%
4,O=C(O)c1cc[c]([Hg][Cl])cc1,33.6%
5,OC(CCc1ccccc1)C1CCN(Cc2nc(Cc3ccccc3F)no2)CC1 (stereo unspecified),43.5%
6,Cc1cc(Oc2ccc(C(C)C)cc2)nc(SCc2ccc(F)c(F)c2)n1,-1.84%
7,Brc1ccccc1-c1nnc(SCc2nnc(-c3ccco3)o2)o1,-32.1%
8,CC(=NNC(N)=S)C12CC3CC(CC(C3)C1)C2,14.6%
9,CCCc1cc(=O)[nH]c(-n2nc(C)cc2NC(=O)C23CC4CC(CC(C4)C2)C3)n1,100% (active)
10,Cc1cc(=O)[nH]c(-n2nc(C3CC3)cc2NC(=O)c2ccco2)n1,-24.5%
11,CCOC(=O)Cn1c(=NC(=O)c2cc(C)no2)sc2cccc(F)c21,49.7%
12,OCc1cn(-c2ccccc2)nc1-c1cc2ccccc2o1,74.7% (active)
13,O=C(O)c1c[nH]c2c(ccc3ccccc32)c1=O,inactive
14,CC(C)NC(=O)CC1(C(=O)Nc2ccc(-c3ccccc3)cc2)CCCC1,91.1% (active)
15,O=C(CN(C1CCCCC1)C1CC1)Nc1ccc(Cl)cn1,37.5%
16,O=C(COc1ccc([N+](=O)[O-])cc1)NCC1CCCCC1,-9.56%
17,CN(C)c1cc[n+](Cc2c(Cl)cccc2Cl)cc1,21.9%
18,COc1ccc(-c2c(NC(=O)c3ccco3)oc3c(C)cccc3c2=O)cc1,19.2%
19,CCc1ccc(OCCCn2c(CO)nc3ccccc32)cc1,77% (active)
20,Fc1ccccc1CN1CCCC2(CCN(C3CCN(CCc4ccccc4)CC3)C2)C1 (stereo unspecified),13.5%
21,O=c1ccc(-c2ccc(F)cc2)nn1Cc1ccccc1F,33.9%
22,Cc1ccc(Cl)c2sc(N3CCNCC3)nc12,100% (active)
23,S=C(Nc1ccc(Cl)cc1)Nc1ccc2cn[nH]c2c1,37.2%
